How the values were obtained:
[1] = biological target: Protein kinase C alpha type (Homo sapiens) (UniProt P17252); conditions: at 1 µM
[2] = biological target: Protein kinase C alpha type (Homo sapiens) (UniProt P17252); conditions: at 10 µM
[3] = biological target: Protein kinase C beta type (Homo sapiens) (UniProt P05771); conditions: at 1 µM
[4] = biological target: Protein kinase C beta type (Homo sapiens) (UniProt P05771); conditions: at 10 µM
[5] = biological target: Protein kinase C gamma type (Homo sapiens) (UniProt P05129); conditions: at 1 µM
[6] = biological target: Protein kinase C gamma type (Homo sapiens) (UniProt P05129); conditions: at 10 µM
[7] = biological target: Protein kinase C delta type (Homo sapiens) (UniProt Q05655); conditions: at 1 µM
[8] = biological target: Protein kinase C delta type (Homo sapiens) (UniProt Q05655); conditions: at 10 µM
[9] = biological target: Protein kinase C beta type (Homo sapiens) (UniProt P05771); conditions: at 1 µM; remark: listed apart in the source
[10] = biological target: Protein kinase C beta type (Homo sapiens) (UniProt P05771); conditions: at 10 µM; remark: listed apart in the source

Protein kinase C delta type (Homo sapiens), sequence (Q05655 whole entry, looked up): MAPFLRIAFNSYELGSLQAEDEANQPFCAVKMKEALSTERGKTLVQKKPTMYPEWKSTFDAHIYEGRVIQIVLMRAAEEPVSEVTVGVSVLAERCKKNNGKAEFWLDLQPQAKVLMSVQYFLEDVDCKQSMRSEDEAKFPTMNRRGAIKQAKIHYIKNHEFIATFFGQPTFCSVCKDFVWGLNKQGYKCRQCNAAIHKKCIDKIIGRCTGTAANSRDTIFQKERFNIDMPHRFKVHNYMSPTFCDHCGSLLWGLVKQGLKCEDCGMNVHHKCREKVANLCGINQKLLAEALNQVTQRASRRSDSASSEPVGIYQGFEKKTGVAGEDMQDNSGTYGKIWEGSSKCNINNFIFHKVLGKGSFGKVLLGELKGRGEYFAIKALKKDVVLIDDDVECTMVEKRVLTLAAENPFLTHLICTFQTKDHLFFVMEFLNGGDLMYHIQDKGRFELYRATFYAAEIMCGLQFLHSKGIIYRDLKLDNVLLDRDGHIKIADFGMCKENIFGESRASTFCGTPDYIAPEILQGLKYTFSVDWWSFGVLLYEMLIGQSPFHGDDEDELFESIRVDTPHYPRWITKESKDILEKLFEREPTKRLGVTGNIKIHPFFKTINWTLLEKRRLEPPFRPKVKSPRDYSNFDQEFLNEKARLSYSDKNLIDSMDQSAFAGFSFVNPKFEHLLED
Protein kinase C beta type (Homo sapiens), sequence (P05771 2-671 limits assumed): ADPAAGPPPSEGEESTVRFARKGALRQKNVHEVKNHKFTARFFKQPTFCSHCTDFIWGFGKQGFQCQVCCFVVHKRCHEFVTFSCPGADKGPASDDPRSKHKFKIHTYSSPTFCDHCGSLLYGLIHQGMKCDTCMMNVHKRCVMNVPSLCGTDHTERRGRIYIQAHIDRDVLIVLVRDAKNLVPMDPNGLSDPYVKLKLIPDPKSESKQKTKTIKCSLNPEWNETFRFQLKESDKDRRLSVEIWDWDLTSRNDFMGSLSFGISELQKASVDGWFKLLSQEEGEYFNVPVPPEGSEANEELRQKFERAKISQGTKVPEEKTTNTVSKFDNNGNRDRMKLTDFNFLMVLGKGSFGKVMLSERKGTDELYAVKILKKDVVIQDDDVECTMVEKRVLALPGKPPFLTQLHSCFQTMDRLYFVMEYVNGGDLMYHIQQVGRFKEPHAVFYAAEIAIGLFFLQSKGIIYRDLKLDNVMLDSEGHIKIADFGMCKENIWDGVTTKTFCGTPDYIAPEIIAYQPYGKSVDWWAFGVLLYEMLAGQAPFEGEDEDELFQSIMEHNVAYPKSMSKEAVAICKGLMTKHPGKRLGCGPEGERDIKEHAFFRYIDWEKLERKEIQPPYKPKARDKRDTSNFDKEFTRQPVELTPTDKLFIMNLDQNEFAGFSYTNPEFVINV

| SMILES | residual activity [1] | residual activity [2] | residual activity [3] | residual activity [4] | residual activity [5] | residual activity [6] | residual activity [7] | residual activity [8] | residual activity [9] | residual activity [10] |
| --- | --- | --- | --- | --- | --- | --- | --- | --- | --- | --- |
| NCCNc1ncc(C(N)=O)c(Nc2cccc(C(F)(F)F)c2)n1 | 45% | 8% | 106% | 60% | 58% | 11% | 75% | 28% |  |  |
| COc1cc2ncnc(Nc3cccc(Cl)c3)c2cc1OC | 103% | 108% | 110% | 106% |  |  | 104% | 109% | 107% | 108% |
| NC(=O)Nc1sc(-c2ccc(F)cc2)cc1C(N)=O | 91% | 54% | 103% | 77% |  |  | 78% | 31% | 105% | 89% |
| O=C(O)/C=C/c1cc(Br)c(Br)c(Br)c1Br | 105% | 102% | 124% |  | 96% |  | 100% | 96% | 97% | 101% |
| O=C1NC(=O)c2c1c1c3ccccc3[nH]c1n1cncc21 | 97% | 84% |  |  | 71% | 56% | 79% | 70% |  |  |
| NC(=O)c1ccc(-c2nc(-c3ccc4c(c3)OCCO4)c(-c3ccccn3)[nH]2)cc1 | 90% | 96% | 124% | 121% |  |  | 93% | 100% |  |  |
| O=C1Cc2c([nH]c3ccc([N+](=O)[O-])cc23)-c2ccccc2N1 | 100% | 105% |  |  |  |  |  |  |  |  |
| Cn1c2ccccc2c2c3c(c4c5ccccc5n(CCC#N)c4c21)CNC3=O | 1% | 3% | 6% | 6% | 9% | 16% |  |  |  |  |
| c1ccc(-c2cnc(Nc3ccc(OCCN4CCCC4)cc3)s2)cc1 | 101% | 110% | 121% | 116% | 123% | 111% |  |  |  |  |
| O=C(CCCc1ccc(-c2ccccc2F)cc1)Nc1ccc(O)cc1 | 106% | 108% | 112% | 108% | 104% | 110% |  |  | 108% | 101% |
| COc1cc2nccc(Oc3ccc(NC(=S)NC(=O)c4ccccc4C)cc3)c2cc1OC | 99% | 99% |  |  |  |  | 98% | 101% | 98% | 101% |
| CCCC(=O)Oc1ccc2[nH]c(C(=O)c3cc4ccccc4[nH]3)cc2c1 | 106% | 108% |  | 93% |  |  | 101% |  | 100% |  |
| O=C1Cc2c([nH]c3ccc(Br)cc23)-c2ccccc2N1 | 90% | 70% |  |  |  | 93% | 99% | 93% |  | 88% |
| CC(C)[C@H](CO)Nc1nc(Nc2cc(N)cc(Cl)c2)c2ncn(C(C)C)c2n1 | 83% | 97% |  |  | 94% | 80% | 93% | 72% |  |  |
| CC(C)(C)n1nc(Cc2cccc3ccccc23)c2c(N)ncnc21 | 93% | 93% | 119% | 97% | 106% | 94% | 101% | 106% | 104% | 105% |
| Nc1ncnc2c1c(-c1ccc(Oc3ccccc3)cc1)cn2C1CCCC1 | 102% | 98% | 103% | 103% | 111% | 104% | 94% | 100% | 99% | 91% |
| O=C1NC(=O)C(c2c[nH]c3ccccc23)=C1c1c[nH]c2ccccc12 | 26% | 4% | 66% | 23% | 36% | 6% | 31% | 5% | 75% | 27% |
| CC(C)(C)c1nc2c3ccc(F)cc3c3c(=O)[nH]ccc3c2[nH]1 | 65% | 62% |  |  | 40% | 46% | 54% | 63% |  |  |
| Cc1cc(C)c(/C=C2\C(=O)Nc3ccccc32)[nH]1 | 100% | 104% |  |  |  |  |  |  |  |  |

| SMILES | residual activity [1] | residual activity [2] | residual activity [3] | residual activity [4] | residual activity [5] | residual activity [6] | residual activity [7] | residual activity [8] | residual activity [9] | residual activity [10] |
| --- | --- | --- | --- | --- | --- | --- | --- | --- | --- | --- |
| O=C1NC(=O)C(c2cn(CCCn3ccnc3)c3ccccc23)=C1Nc1ccccc1 | 6% | 2% | 19% | 2% | 8% | 2% | 8% | 2% | 27% | 6% |
| COc1cc2c(cc1OC)-c1n[nH]c(Nc3cccc(F)c3)c1C2 | 104% | 99% | 104% | 108% | 104% | 105% | 102% | 106% | 110% | 105% |
| COc1ccc(Cl)cc1NC(=O)Nc1cc(C)nc2ccccc12 | 98% | 98% |  |  |  |  |  |  |  |  |
| Cn1sc(=O)n(Cc2ccccc2)c1=O | 85% | 3% | 94% | 54% | 59% | 3% | 87% | 45% | 89% | 43% |
| COc1ccc(CNC(=O)Nc2ncc([N+](=O)[O-])s2)cc1 | 102% | 101% |  |  |  |  |  |  |  |  |
| Nc1nc(Nc2ccc(S(N)(=O)=O)cc2)nn1C(=O)c1c(F)cccc1F | 63% | 18% |  |  | 61% | 19% | 70% | 23% |  | 54% |
| COc1ccc2c(c1)c(C1=C(c3c[nH]c4ccccc34)C(=O)NC1=O)cn2CCCN(C)C | -1% | 0% | 4% | -1% | 3% | 0% | 3% | -1% | 4% | 3% |
| CC(C)c1nn(-c2c(Cl)cccc2Cl)c2nc(Cc3ccc(OCCO)cc3)[nH]c(=O)c12 | 105% | 107% | 125% | 106% | 94% | 106% | 103% | 105% | 104% | 95% |
| O=c1cc(N2CCOCC2)oc2c1ccc1ccccc12 | 102% | 96% | 104% | 95% |  |  | 100% | 98% | 95% | 92% |
| N#C/C(=C\c1ccc(O)c(O)c1)C(=O)NCc1ccccc1 |  |  |  |  | 124% | 102% |  |  |  |  |
| NC(=O)c1cccc(-c2cc(Nc3ccc(OC(F)(F)F)cc3)ncn2)c1 |  |  |  |  |  |  |  |  | 92% | 96% |
| Nc1nccc(-c2c(-c3ccc(F)cc3)ncn2C2CCNCC2)n1 |  |  | 115% | 69% |  | 63% |  |  |  |  |
| O=S(=O)(NCCNC/C=C/c1ccc(Br)cc1)c1cccc2cnccc12 |  |  |  |  |  | 38% | 54% | 11% |  | 55% |
| Fc1ccc(-c2nc3n(c2-c2ccncc2)CCS3)cc1 |  |  |  | 82% |  |  |  | 85% |  |  |
| Oc1cccc(-c2nc(N3CCOCC3)c3oc4ncccc4c3n2)c1 |  |  |  |  |  |  | 94% |  | 98% |  |
| CCOC(=O)c1c(C)[nH]c(/C=C2\C(=O)Nc3ccccc32)c1C |  |  |  |  |  |  | 96% |  |  |  |
| N#C/C(=C1/Nc2ccccc2S1)c1ccnc(NCCc2cccnc2)n1 |  |  | 125% | 121% | 95% | 100% |  |  |  |  |
| O=c1cc(N2CCNCC2)oc2c(-c3ccccc3)cccc12 |  | 102% |  |  |  |  | 101% | 102% | 97% | 95% |
| CCN(CC)CCNC(=O)c1c(C)[nH]c(/C=C2\C(=O)Nc3ccc(Cl)cc32)c1C |  |  | 125% | 117% |  | 51% |  | 68% |  |  |

| SMILES | residual activity [1] | residual activity [2] | residual activity [3] | residual activity [4] | residual activity [5] | residual activity [6] | residual activity [7] | residual activity [8] | residual activity [9] | residual activity [10] |
| --- | --- | --- | --- | --- | --- | --- | --- | --- | --- | --- |
| O=C1NC(=O)C(c2cn(CCCO)c3ncccc23)=C1c1cnccn1 |  |  |  |  | 92% | 91% | 97% | 91% |  |  |
| Nc1n[nH]c2nc3ccccc3nc12 |  |  |  |  |  |  | 85% | 68% |  |  |
| CCN1/C(=C/C(C)=O)Sc2ccc(OC)cc21 |  |  |  |  |  |  |  |  |  | 82% |
| Nc1ncnc2c1cnn2-c1ccccc1 | 97% | 97% |  |  |  | 98% | 99% | 97% |  |  |
| Nc1ncnc2[nH]nc(Nc3ccc(F)cc3)c12 | 108% |  | 122% | 110% |  |  | 104% | 91% | 113% | 99% |
| CC(C)N(CCC(=O)c1ccc2ccccc2c1)Cc1ccccc1 |  |  |  |  |  | 85% |  |  |  |  |
| O=C(c1cc2cc(O)ccc2[nH]1)c1cc2cc(O)ccc2[nH]1 |  |  |  |  |  | 56% | 100% | 83% |  |  |
| CCCCc1c(-c2ccc(O)cc2)[nH]c2nccnc12 | 97% | 100% |  |  |  |  | 97% | 100% |  |  |
| N#Cc1c(NC(=O)c2cccc3ccccc23)sc2c1CCCC2 |  |  |  |  | 94% |  |  |  |  |  |
| CN(C)S(=O)(=O)c1ccc2c(c1)/C(=C/c1cc3c([nH]1)CCCC3)C(=O)N2 |  |  |  |  |  |  |  | 121% | 116% |  |
| O=C(Nc1nc2ccccc2n1CCN1CCOCC1)c1cccc([N+](=O)[O-])c1 | 104% | 102% |  |  | 105% | 102% |  | 103% |  |  |
| CN([C@@H](Cc1ccc(OS(=O)(=O)c2cccc3cnccc23)cc1)C(=O)N1CCN(c2ccccc2)CC1)S(=O)(=O)c1cccc2cnccc12 |  |  |  |  | 99% | 99% |  |  |  |  |
| O=C1Nc2ccc(Cl)cc2/C1=C/c1cc(Cl)c(O)c(Cl)c1 |  |  |  |  |  |  | 100% | 100% |  | 90% |
| CCOc1nc(NC(=O)Cc2cc(OC)ccc2OC)cc(N)c1C#N |  |  |  |  |  |  | 118% |  |  |  |
| CCCCc1c(-c2ccc(OC)cc2)[nH]c2nccnc12 |  |  | 101% | 90% |  | 106% |  | 106% | 104% | 102% |
| COc1cc2nccc(Oc3ccc(NC(=O)Nc4cc(C)on4)c(Cl)c3)c2cc1OC |  | 101% | 107% | 97% |  |  | 100% | 106% | 109% | 104% |
| O=C1C(Cl)=C(N2C(=O)CCC2=O)C(=O)c2ccccc21 |  | 3% |  |  |  | 77% | 68% | 60% |  |  |
| O=S(=O)(c1cccc2cnccc12)N1CCCNCC1 |  |  | 75% | 46% |  | 63% | 85% | 32% |  | 67% |
| O=C(c1ccccc1)c1ccc(N2CCOCC2)cc1O |  |  | 120% | 113% |  |  |  |  |  |  |
